Source: PubChem BioAssay (NCI)
This is part of a sample that, as a whole, favours compounds with a hit. Of some 83,000 tested, about 20% had one in any assay.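 For each line, cells grew in 96-well plates with the test compound present at a single concentration for 48 hours.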 A number with no mark means an inactive call. Calls of active or inactive are those of the source. How the source made its calls: active means growth percent below 10; inactive means the rest.

What was measured:
Experiment in all cases: NCI-60 one-dose screen, 48 h (100 = growth as untreated, 0 = no growth, -100 = all killed)
Settings in all cases: 10 µM unless noted
[1] = system: HCT-15 colon
[2] = system: HT29 colon
[3] = system: SNB-75 CNS
[4] = system: U251 CNS
[5] = system: PC-3 prostate
[6] = system: SK-MEL-5 melanoma
[7] = system: UACC-62 melanoma
[8] = system: LOX IMVI melanoma
[9] = system: SK-MEL-28 melanoma
[10] = system: SK-MEL-2 melanoma
[11] = system: EKVX NSCLC
[12] = system: SN12C renal
[13] = system: UO-31 renal
[14] = system: TK-10 renal
[15] = system: ACHN renal
[16] = system: CAKI-1 renal
[17] = system: A498 renal
[18] = system: CCRF-CEM leukemia
[19] = system: MOLT-4 leukemia
[20] = system: SNB-19 CNS

O=C(/C(=C\c1ccc([N+](=O)[O-])cc1)S(=O)Cc1ccc(Cl)cc1)c1ccc(Cl)cc1 (stereo unspecified)
growth [1]: 34.8%
growth [2]: 16.5%
growth [3]: 93%
growth [4]: 53.6%
growth [5]: 66.9%
growth [6]: 90.7%
growth [7]: 69.2%
growth [8]: 40.5%
growth [9]: 86.8%
growth [10]: 94.6%
growth [11]: 98.5%
growth [12]: 49.6%
growth [13]: 70.4%
growth [14]: 91.9%
growth [15]: 64.6%
growth [16]: 83.8%
growth [17]: 77.4%
growth [18]: 22%
growth [19]: 25.1%

CN1CCN(C(=O)[C@]23CCC(C)(C)C[C@H]2C2=CC[C@@H]4[C@@]5(C)C/C(=C/c6ccncc6)C(=O)C(C)(C)[C@@H]5CC[C@@]4(C)[C@]2(C)CC3)CC1
growth [1]: 36.3%
growth [2]: 5.24% (active)
growth [3]: 85.2%
growth [4]: 44.8%
growth [5]: 19.5%
growth [6]: 54.3%
growth [7]: 61%
growth [8]: 40.2%
growth [9]: 74.7%
growth [10]: 78.2%
growth [11]: 80.2%
growth [12]: 49.9%
growth [13]: 37.3%
growth [14]: 77.1%
growth [15]: 65.1%
growth [18]: 19.7%
growth [19]: 2.92% (active)

C=C1C(=O)O[C@H]2[C@H]1CC/C(CNC(=O)C(C)c1ccc(CC(C)C)cc1)=C\CC[C@@]1(C)O[C@@H]21 (stereo partly specified)
growth [1]: -55.7% (active)
growth [2]: -52.4% (active)
growth [3]: 64.5%
growth [4]: 45.2%
growth [5]: 16.6%
growth [6]: 61.3%
growth [8]: -80.3% (active)
growth [9]: -76.9% (active)
growth [10]: 32.9%
growth [11]: 0% (active)
growth [12]: -0.803% (active)
growth [13]: -99.7% (active)
growth [14]: -61% (active)
growth [15]: -95.9% (active)
growth [16]: -7.71% (active)
growth [18]: -1.13% (active)
growth [19]: 0.34% (active)

O=C1c2ccc3c4c(ccc(c24)C(=O)N1CCCNCc1ccccc1F)C(=O)N(CCCNCc1ccccc1F)C3=O
growth [1]: -60.6% (active)
growth [2]: -77% (active)
growth [3]: -98.2% (active)
growth [4]: -85.6% (active)
growth [5]: -59.1% (active)
growth [6]: -96.2% (active)
growth [7]: -57.6% (active)
growth [8]: -71.9% (active)
growth [9]: -93.6% (active)
growth [10]: -82.9% (active)
growth [11]: -56.5% (active)
growth [12]: -75.7% (active)
growth [13]: -58% (active)
growth [14]: -85.8% (active)
growth [15]: -47.1% (active)
growth [16]: -22.8% (active)
growth [18]: -11.7% (active)
growth [19]: -28.9% (active)

COc1ccc(/C=C/C(=O)Nc2cc(/C=C\c3cc(OC)c(OC)c(OC)c3)cc(OC)c2OC)cc1OC
growth [1]: 25.9%
growth [2]: 14.6%
growth [3]: 34.7%
growth [4]: 41.3%
growth [5]: 20.7%
growth [6]: -59.3% (active)
growth [7]: 16.3%
growth [8]: 27.7%
growth [9]: 40.1%
growth [10]: 19.9%
growth [11]: 31.4%
growth [12]: 33%
growth [13]: 19.4%
growth [14]: 73.9%
growth [15]: 39.1%
growth [16]: 12%
growth [17]: -1.95% (active)
growth [18]: 3.79% (active)
growth [19]: -13.9% (active)

Cc1cccc(NC(=O)Nc2ccc(-n3cnc4cc(-c5ccc(O)cc5)ccc43)cc2)c1
growth [1]: 18.8%
growth [2]: 28.4%
growth [3]: 69.2%
growth [4]: 26.5%
growth [5]: 31.2%
growth [6]: 14.4%
growth [7]: 27.3%
growth [8]: 30.6%
growth [9]: 44%
growth [10]: 18.1%
growth [11]: 35.8%
growth [12]: 23%
growth [13]: 27.2%
growth [14]: 21.8%
growth [15]: 16.1%
growth [16]: 35%
growth [18]: 17.8%
growth [19]: 13.1%

COc1ccc(C(C)=O)c(OC)c1
growth [1]: 106%
growth [2]: 92%
growth [3]: 91.7%
growth [4]: 101%
growth [5]: 91.1%
growth [6]: 107%
growth [7]: 96.1%
growth [8]: 103%
growth [9]: 109%
growth [10]: 94.6%
growth [11]: 114%
growth [12]: 106%
growth [13]: 97.4%
growth [14]: 99.5%
growth [15]: 110%
growth [16]: 99.7%
growth [18]: 103%
growth [19]: 102%

CCN(CC)c1ccc(C(=O)c2ccccc2)cc1
growth [1]: 105%
growth [2]: 95%
growth [3]: 93.5%
growth [4]: 87.2%
growth [5]: 97.9%
growth [6]: 96.9%
growth [7]: 96%
growth [8]: 100%
growth [9]: 104%
growth [10]: 96.3%
growth [11]: 98.4%
growth [12]: 98.8%
growth [13]: 82%
growth [14]: 97.9%
growth [15]: 98.2%
growth [16]: 83.1%
growth [18]: 104%
growth [19]: 87.6%

O=C1Nc2ccccc2/C1=C\c1c(-c2ccccc2)nc2ccccn12
growth [1]: 29.3%
growth [2]: 21.8%
growth [3]: 38.5%
growth [20]: 55.8%
growth [5]: 49.9%
growth [6]: 17.3%
growth [8]: 37.1%
growth [9]: 58.6%
growth [10]: 52.5%
growth [11]: 53.1%
growth [12]: 46.1%
growth [13]: 48.2%
growth [14]: 84.4%
growth [15]: 40.9%
growth [17]: 28.6%
growth [18]: 37.9%
growth [19]: 9.8% (active)

Fc1ccc(-c2cn3c(nc4ccccc43)c(-c3ccccc3)n2)cc1
growth [1]: 94%
growth [2]: 78.4%
growth [3]: 68.9%
growth [4]: 91.5%
growth [5]: 85%
growth [6]: 88.6%
growth [7]: 78.9%
growth [8]: 106%
growth [9]: 185%
growth [10]: 109%
growth [11]: 108%
growth [12]: 89.2%
growth [13]: 80.4%
growth [14]: 113%
growth [15]: 92.7%
growth [16]: 84.9%
growth [17]: 111%
growth [19]: 92.4%

Oc1ccc(C2c3ccccc3Oc3ccccc32)c2cccnc12
growth [1]: 30.3%
growth [2]: 21.7%
growth [3]: 27.2%
growth [4]: 10.8%
growth [5]: 34.2%
growth [6]: -58.8% (active)
growth [7]: 4.38% (active)
growth [8]: 5.35% (active)
growth [9]: 36%
growth [10]: 27.4%
growth [11]: 20.4%
growth [12]: 22.9%
growth [13]: 4.44% (active)
growth [14]: 39.1%
growth [15]: 7.81% (active)
growth [16]: 0.125% (active)
growth [17]: 36%

CC(C)(C)CC(C)(C)n1nnnc1C(NC12CC3CC(CC(C3)C1)C2)c1ccccc1 (stereo unspecified)
growth [1]: 84.5%
growth [2]: 79.9%
growth [3]: 80.5%
growth [4]: 89.4%
growth [5]: 77.6%
growth [6]: 88.9%
growth [8]: 87.6%
growth [9]: 99.6%
growth [10]: 95.8%
growth [11]: 84.9%
growth [12]: 88.8%
growth [13]: 81.6%
growth [14]: 94.9%
growth [15]: 95.8%
growth [16]: 83.1%
growth [18]: 83.5%

CCc1c2c(nc3ccc(OCc4ccc(B(O)O)cc4)cc13)-c1cc3c(c(=O)n1C2)COC(=O)[C@]3(O)CC
growth [1]: 18%
growth [2]: 3.65% (active)
growth [3]: -7.42% (active)
growth [4]: -12% (active)
growth [5]: 24.4%
growth [6]: -67.5% (active)
growth [7]: -25.1% (active)
growth [8]: -47.8% (active)
growth [9]: 36%
growth [10]: 7.66% (active)
growth [11]: 25.4%
growth [12]: 6.55% (active)
growth [13]: -15.8% (active)
growth [14]: 27.5%
growth [15]: -12.6% (active)
growth [16]: -21% (active)
growth [17]: -58.4% (active)
growth [18]: 4.37% (active)
growth [19]: -5.64% (active)
